Activity calls are given as the source filed them. The calls were made as follows: active = hit-call score of the fitted dose curve at least 0.9, where 1 is the maximum; inactive = score below 0.9.
Experiment: ATG_M_06_CIS: Attagene CIS-FACTORIAL HepG2 Assay for M06 Transcription Factor (Internal Marker) (AID 2282950)
Conditions: HepG2 Attagene CIS-FACTORIAL M06 internal marker reporter; actives raise or lower the signal
Outline: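 Terse: HepG2, transient MRTU transfection (FuGene 6), 24 h dosing; total RNA, oligo(dT) RT, PCR, FAM label, HpaI cut, capillary electrophoresis; bidirectional fit vs DMSO baseline; background-control endpoint.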

Compound | outcome
Nc1ccc(S(=O)(=O)Nc2nccs2)cc1 | inactive
C=C(C)C(=O)OCC(F)(F)C(F)(F)C(F)(F)F | inactive
O=P(O)(O)OCCC(F)(F)C(F)(F)C(F)(F)C(F)(F)C(F)(F)C(F)(F)F | inactive
CC(=O)Nc1ccc(N=Nc2cc(C)ccc2O)cc1 | inactive
FC(F)(F)C(F)(F)C(F)(F)C(F)(F)CCI | inactive
CCc1c(Br)c(Br)c(Br)c(Br)c1Br | inactive
CC(C)(C)c1ccc(OC2CCCCC2O)cc1 (stereo not given) | inactive
CC(C)OC(=O)c1ccccc1C(=O)OC(C)C | inactive
OC[C@@H](O)[C@@H](O)[C@H](O)[C@@H](O)CO | inactive
CN(C)Cc1ccccc1O | inactive
CCc1ccc(C(c2ccc(CC)cc2)C(Cl)Cl)cc1 | inactive
CC(C)c1ccccc1N | inactive
C1COCCN1 | inactive
COC(=O)CCC(F)(F)C(F)(F)C(F)(F)C(F)(F)F | inactive
C=CC(=O)OCC(F)(F)C(F)(F)C(F)(F)C(F)(F)C(F)(F)C(F)(F)C(F)(F)F | inactive
O=S(=O)(O)c1ccc2ccccc2c1 | inactive
CCCCC(CC)COP(=O)(O)OCC(CC)CCCC (stereo not given) | inactive
COC(=O)C1CCC(C(=O)OC)CC1 (stereo not given) | inactive

Compound | outcome
Nc1cc(Cl)c(N)c(Cl)c1 | inactive
O=C(O)C(F)(F)C(F)(F)OC(F)(F)F | inactive
CC(C)=CCCC(C)CCOC(=O)C(C)C (stereo not given) | inactive
N=C(N)C(F)(F)C(F)(F)C(F)(F)C(F)(F)C(F)(F)C(F)(F)C(F)(F)F | inactive
O=C(Cl)C(F)(F)C(F)(F)C(F)(F)C(F)(F)C(F)(F)C(F)(F)C(F)(F)C(F)(F)F | inactive
C=CC(F)(F)C(F)(F)C(F)(F)C(F)(F)C(F)(F)C(F)(F)C(F)(F)C(F)(F)F | inactive
CS(C)(=O)=O | inactive
O=C(O)C(F)(F)C(F)(F)C(F)(F)C(F)(F)C(F)(F)C(F)(F)C(F)(F)C(F)(F)C(F)(F)C(F)(F)C(F)(F)C(F)(F)F | inactive
O=C(O)C(F)(F)C(F)(F)C(F)(F)C(F)(F)F | inactive
Cc1ccc(S(=O)(=O)OCC(F)(F)C(F)(F)C(F)(F)C(F)(F)C(F)(F)C(F)F)cc1 | inactive
Cc1ccc(S(=O)(=O)NCl)cc1 | inactive
C=C(C)C(=O)OCC(F)(F)C(F)(F)C(F)(F)C(F)(F)C(F)(F)C(F)(F)C(F)(F)F | inactive
FC(F)(F)C(F)(F)C(F)(F)C(F)(F)C(F)(F)C(F)(F)CCS | inactive
CCCCCC=O | inactive
CCCCCCCCC(F)(F)C(F)(F)C(F)(F)C(F)(F)C(F)(F)C(F)(F)F | inactive
Cc1cc(C)cc(O)c1 | inactive
O=S(=O)(OCCOC(F)(F)F)C(F)(F)F | inactive
